For 40 compounds, normalised cell number results are on record in PubChem BioAssay.

SMILES strings stand for the structures. Where “and” joins values, the source holds several entries; their conditions need not be identical. Identical values can stand only once.

The nature of this assay: differential killing of epithelial or mesenchymal cells, primary screen, imaging, PC-3E GFP, TEM4-18 mCherry, co-culture (AID 1345086).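 Further: cells exposed to compound for 72 h before imaging.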 Particulars: imaging cell counts, measured here: epithelial PC-3E GFP cell survival, at 1 µM.
As for `C[n+]1cc2c3c(ccc2c2ccc4cc5c(cc4c21)OCO5)OCO3`, the normalised cell number was found to be 0.84. Compound `CCN(CC)CCNC(=O)c1ccc(NC(C)=O)cc1` returned a normalised cell number of 0.89. Consider `CCCCC1(COC(=O)CCC(=O)O)C(=O)N(c2ccccc2)N(c2ccccc2)C1=O`, for which the normalised cell number stood at 0.96. Turning to `CCC(=O)O[C@H]1[C@H](O[C@@H]2[C@@H](C)[C@H](O[C@H]3C[C@@](C)(OC)[C@@H](O)[C@H](C)O3)[C@@H](C)C(=O)O[C@H](CC)[C@@](C)(O)[C@H](O)[C@@H](C)C(=O)[C@H](C)C[C@@]2(C)O)O[C@H](C)C[C@@H]1N(C)C`, the normalised cell number amounted to 1.08. To `CO/N=C1\CN(c2nc3c(cc2F)c(=O)c(C(=O)O)cn3C2CC2)CC1CN` (stereo not given) belongs 1.32. As for `Cc1c(NC(=O)c2cccnc2)c(=O)n(-c2ccccc2)n1C`, the figure is 1.05. To `CCOc1ccc(NC(C)=O)cc1` belongs 1.07. With `Cc1c[nH]c2ccccc12`, the normalised cell number was found to be 0.86. As for `CC1(C)S[C@@H]2[C@H](NC(=O)C(C(=O)O)c3ccccc3)C(=O)N2[C@H]1C(=O)O` (stereo not given in full), the figure is 0.99; as for `Nc1ccc(S(=O)(=O)Nc2ccc(Cl)nn2)cc1`, 0.46; as for `O=C(O)c1cc(O)c(O)c(O)c1`, 1.14. In the case of `Cc1c(Nc2ncccc2C(=O)O)cccc1C(F)(F)F`, the normalised cell number is 1.09 and 1.11.

Turning to `CCN(CC)CCOC(=O)C(c1ccccc1)c1ccccc1`, the normalised cell number turned out to be 1.02. As for `C/C=C1\[C@H]2C=C(C)C[C@]1(N)c1ccc(=O)[nH]c1C2`, the figure is 0.97; as for `CCCC(C(=O)OCCN(CC)CC)(c1ccccc1)c1ccccc1`, 0.9. As for `O=c1[nH]cnc2nc[nH]c12`, the figure is 0.95; as for `CCN(CC)CCNC(=O)c1cc(Br)c(N)cc1OC`, 0.97.

Turning to `COc1ccc(NS(=O)(=O)c2ccc(N)cc2)nn1`, the normalised cell number stood at 0.94.

For `Cc1ccc(C(C)C)cc2c(C)ccc1-2`, the normalised cell number came to 1.25. The compound `Nc1ccc(C(=O)NCC(=O)O)cc1` returned a normalised cell number of 1.03. `CN(C)C(=O)Oc1cccc([N+](C)(C)C)c1` displayed a normalised cell number of 0.88. To `Oc1c(Cl)cc(Cl)cc1Sc1cc(Cl)cc(Cl)c1O` belongs 1.15; to `COc1ccc(C(=O)c2ccccc2)c(O)c1`, 1.15; to `Nc1nc2c(c(=O)[nH]1)N(C=O)C(CNc1ccc(C(=O)N[C@@H](CCC(=O)O)C(=O)O)cc1)CN2` (stereo not given in full), 0.95.

With `C[N+](C)(C)CCCCCC[N+](C)(C)C`, the normalised cell number was 1.09. Consider `NC(=NCCCCCCN=C(N)/N=C(\N)Nc1ccc(Cl)cc1)/N=C(\N)Nc1ccc(Cl)cc1`, for which the normalised cell number amounted to 0.89. To `O=C1c2ccccc2C(=O)C1c1ccccc1` belongs 1.09.

For the compound `CCO/C([O-])=N/c1c[n+](N2CCOCC2)no1`, the normalised cell number came to 1.04.

`O=C1c2c(O)cccc2Cc2cccc(O)c21` came in with a normalised cell number of 1.25. Compound `Cc1cccc(C(=O)O)c1O` gave a normalised cell number of 0.79. As for `O=C(O)[C@@H]1[C@H]2C[C@H]3c4[nH]c5ccccc5c4CCN3C[C@@H]2CC[C@@H]1O`, the figure is 0.89; as for `CC(C)NNC(=O)c1ccncc1`, 1.3; as for `C[N+]1(CCCCC[N+]2(C)CCCC2)CCCC1`, 1.09. `CC(=O)Oc1cccc(O)c1` gave a normalised cell number of 1.1.

On to `C=CCc1ccccc1OCC(O)CNC(C)C` (stereo not given), for which the normalised cell number was 1.2. To `NC(CS)C(=O)O` (stereo not given) belongs 1.

Compound `CCOC(=O)NNc1nncc2ccccc12` gave a normalised cell number of 0.94. In turn, `Cc1nc2n(c(=O)c1CCN1CCC(c3noc4cc(F)ccc34)CC1)CCC[C@H]2O` came in with a normalised cell number of 0.84.

Take `CN1CCCN=C1COC(=O)C(O)(c1ccccc1)C1CCCCC1` (stereo not given): the normalised cell number was 1.21. As for `CC1CCC(NC(=O)N(CCCl)N=O)CC1` (stereo not given), the figure is 1.17.
